# Bioassay records (PubChem BioAssay)
# MITF inh = MITF inhibitors, primary screen, biochemical, AlphaScreen, human; Microphthalmia-associated transcription factor (Homo sapiens), O75030; AlphaScreen MITF homodimerization, bead proximity signal; inhibition, % at 2.6 µM; 650,000 tested, 0.91% active; in the data active = inhibition above about 50%;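 note: 0% = vehicle wells with protein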
# Target sequence (O75030 whole entry, looked up): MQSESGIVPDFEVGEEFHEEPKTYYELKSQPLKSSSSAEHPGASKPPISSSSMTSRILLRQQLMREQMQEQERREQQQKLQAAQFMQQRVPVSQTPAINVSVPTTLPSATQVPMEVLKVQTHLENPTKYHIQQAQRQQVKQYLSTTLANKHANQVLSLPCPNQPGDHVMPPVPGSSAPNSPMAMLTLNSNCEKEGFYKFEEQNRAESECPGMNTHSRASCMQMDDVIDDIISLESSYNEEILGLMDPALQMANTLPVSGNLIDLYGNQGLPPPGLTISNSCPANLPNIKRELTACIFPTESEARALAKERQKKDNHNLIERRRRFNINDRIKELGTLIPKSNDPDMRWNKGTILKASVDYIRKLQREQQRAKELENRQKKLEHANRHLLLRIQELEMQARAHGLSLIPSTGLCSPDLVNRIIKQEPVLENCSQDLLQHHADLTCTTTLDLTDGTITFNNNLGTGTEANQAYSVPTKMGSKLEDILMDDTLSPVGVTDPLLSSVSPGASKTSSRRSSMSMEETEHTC
# TEAD-YAP inh = TEAD-YAP interaction inhibition, primary screen, TEAD-YAP interaction inhibitor project, luminescence, HEK-TIYL cells | TEAD-Gal4/YAP UAS-luciferase luminescence | inhibition, % at 9.12 µM | 640,000 tested, 1.4% active; in the data active = inhibition above about 32%;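 note: 0% = median of test compound wells and 100% = reference inhibitor wells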
# FBW7 act = FBW7 E3 ligase activators, primary screen, biochemical, AlphaScreen, human; normalized activity (activation), % at 26.1 µM; F-box/WD repeat-containing protein 7 (Homo sapiens), Q969H0; 650,000 tested, 0.13% active; AID 1259310, 2017; AlphaScreen FBW7–phospho-cyclin E peptide binding, activator screen; in the data active = normalized activity above about 1.9%;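 note: purified mutant Fbw7 with reduced substrate affinity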
# GPR151 ag = activators of human GPR151, primary screen, cell-based, PathHunter beta-arrestin, luminescence; G-protein coupled receptor 151 (Homo sapiens), Q8TDV0; PathHunter beta-arrestin GPR151 cells; activation, % at 11.2 µM; 650,000 tested, 1% active; AID 1508602, 2020; in the data active = activation above about 4.9%;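 note: 0% = median of compound wells and 100% = cells with positive control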
# GPR151 conf act = GPR151 activators, triplicate retest, confirmation, cell-based, PathHunter beta-arrestin, luminescence; shares compounds with GPR151 ag; GPR151 PathHunter beta-arrestin cells, 90 min; % of EA-reagent control over plate median; activation, % at 11.2 µM; 6,700 tested, under 10 active; AID 1508609, 2020;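 active = mean percent activation across replicates above the confirmation screen cutoff of 4.91%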
# GPR119 counter = GPR119 activators in beta-arrestin cells, counter-screen for GPR151 activator project, cell-based, PathHunter beta-arrestin, luminescence, triplicate. shares compounds with GPR151 ag. 90 min; 0 = compound-well median, 100 = enzyme-acceptor control. activation, % at 11.2 µM. 6,700 tested, 0.3% active. AID 1508611, 2020;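 active = mean percent activation in the counterscreen above 29.09%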;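 note: counterscreen on off-target GPR119 to flag nonselective hits from the GPR151 activator screen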
# Starred values were filed as active, the others as inactive; x = no result given. The list is not random: actives were taken first. Their share in the collection is about 3.5%.
SMILES,MITF inh,TEAD-YAP inh,FBW7 act,GPR151 ag,GPR151 conf act,GPR119 counter
Cc1nc(N2CCOCC2)c2c(C)c(C(=O)NCC3CCCO3)sc2n1 (stereo unspecified),4,-3,1,-2,x,x
COc1cc([N+](=O)[O-])ccc1-c1ccc(C(=O)Nc2ccc(Br)cn2)o1,4,-3,0,7.1*,1,17
CCN1/C(=C/c2ccc3cc(OC)ccc3[n+]2CC)Sc2ccc(C3CCCCC3)cc21,24,88*,-1,9.3*,-1,-3
CCc1cc(C(=O)Cc2ccc3c(c2)OCCCO3)c(O)cc1OC,-6,-3,0,5.2*,-2,-15
O=C(O)CCCCCN1C(=O)C(=O)/C(=C(\O)c2ccc(F)cc2)C1c1ccc([N+](=O)[O-])cc1 (stereo unspecified),6,14,0,0,x,x
Cc1c(N/N=C(\C#N)C(=O)c2ccccc2)c(=O)n(-c2ccccc2)n1C,40,18,-2,-1,x,x
O=C(O)COc1ccc(NC(=O)COc2ccc(Cl)cc2)cc1,3,9,0,2,x,x
O=C(CN1C(=O)c2ccccc2S1(=O)=O)NCc1ccco1,-8,-8,0,9.0*,0,16
CCN(CC)S(=O)(=O)c1ccc(NS(=O)(=O)c2ccc(C)cc2)c([N+](=O)[O-])c1,16,6,1,1,x,x
O=C(Cn1ccc([N+](=O)[O-])n1)NCc1ccccc1,-5,-1,0,3,x,x
Cc1ccccc1CN1CCN(Cc2cccc(OCCO)c2)CC1CCO (stereo unspecified),9,5,0,5.9*,0,1
Cc1ccc(C2CC(=O)n3nc(N)nc3N2)cc1 (stereo unspecified),14,-1,0,5.9*,0,5
O=C(N/N=C/c1ccc(O)c(O)c1O)c1ccc(Cl)cc1Cl,37,5,0,-1,x,x
COc1ccc2ccc(=O)oc2c1,0,5,0,5.0*,0,3
O=C(c1sc2ccccc2c1Cl)N1CCN(c2ccc([N+](=O)[O-])cc2)CC1,6,-6,0,-1,x,x
C=C(C)CN1C(=O)NC(CC)(C2CCN(Cc3ccccc3C)CC2)C1=O (stereo unspecified),18,-25,1,0,x,x
CCOc1nc2c(c(=O)n(Cc3ccc(Cl)cc3)c(=O)n2C)n1C,-10,-10,0,-1,x,x
CCCCNc1nc(SCC(=O)c2ccc(O)c(O)c2)nc2ccccc12,56*,3,0,5.6*,1,12
C/C(=N\NC(=O)COc1ccccc1[N+](=O)[O-])c1ccc(Cl)cc1,-11,-17,0,7.1*,0,-1
Cc1ccccc1-n1c(=O)cc(NCCCn2ccnc2)[nH]c1=O,8,0,0,14*,1,3
O=C1/C(=C/c2cccnc2)CC/C1=C\c1cccnc1,1,16,0,6.5*,1,4
COc1ccc(-c2noc(CC(=O)Nc3cc(C)on3)n2)cc1,9,2,0,0,x,x
CSc1ccc(S(=O)(=O)N(CC(=O)O)c2ccc(C)cc2)cc1,19,6,1,5.8*,-1,-11
O=[N+]([O-])c1ccccc1OCCCOc1ccccc1[N+](=O)[O-],12,-71,0,2,x,x
O=C(O)c1cccc(S(=O)(=O)N2CCC(c3nc(-c4ccc(F)cc4)no3)CC2)c1,-4,-3,0,2,x,x
SMILES,MITF inh,TEAD-YAP inh,FBW7 act,GPR151 ag,GPR151 conf act,GPR119 counter
COC(=O)C1Cc2ccccc2CN1Cn1nc(C)c([N+](=O)[O-])c1C (stereo unspecified),13,-7,0,-2,x,x
COC(=O)C1CC(=O)N(C)C12CCN(C(=O)c1cnn(Cc3ccccc3)c1)CC2 (stereo unspecified),36,-4,0,-1,x,x
CNC(=O)c1ccccc1Nc1cc(Nc2ccc3[nH]nc(C4=CCNCC4)c3c2)ncc1C(F)(F)F,2,-36,0,1,x,x
COc1ccccc1OCc1nc2ccc(-c3ccnc(N)n3)cc2[nH]1,12,14,0,0,x,x
Cn1c(=O)c2c(SCC(=O)N3CCCCC3)nc(-c3ccccc3)nc2n(C)c1=O,-8,-4,0,1,x,x
COc1ccccc1N1CCN(C(=O)CN(c2cc(C)cc(C)c2)S(C)(=O)=O)CC1,15,6,0,6.4*,0,0
Cc1c(NC(=O)c2ccc(OCc3c(F)cccc3Cl)cc2)c(=O)n(-c2ccccc2)n1C,4,5,0,8.3*,2,-2
COc1ccc(C(=O)NC(=S)Nc2cccc3cccnc23)cc1OC,-6,-3,0,-2,x,x
COc1ccccc1CNC(=O)Cn1cnc2sc(C(=O)Nc3ccc(F)c(Cl)c3)c(C)c2c1=O,13,11,0,0,x,x
O=C(O)CCC(=O)NCc1cccnc1,-8,5,0,7.5*,1,12
O=C(Nc1cccc(Cl)c1)c1cc(-c2cccs2)on1,15,-17,0,0,x,x
COc1c(C(=O)Nc2ccc(Cl)cn2)ccc2ccccc12,11,-39,0,5.5*,-1,-3
O=C(Nc1ccc(-c2cn[nH]c2)cc1)OCCc1ccccc1,2,-28,0,5.0*,1,8
CCCN(CCC)S(=O)(=O)c1ccc(C(=O)Nc2nc3c(OC)cccc3s2)cc1,-31,4,0,6.6*,0,12
Cc1ccc(NC(=O)c2cccc(I)c2)cc1[N+](=O)[O-],-15,-24,0,4.9*,1,-7
N#C/C(=C/c1ccc(F)cc1)c1ccc(C#N)cc1,10,-8,0,8.3*,0,1
COc1cccc(NC(=O)C2CC(=O)n3ncnc3N2)c1 (stereo unspecified),-3,0,0,0,x,x
Cc1nc(NS(C)(=O)=O)sc1C(=O)O,11,8,0,5.0*,0,5
CCCCCCOC(=O)Nc1nnc(CCC)s1,18,0,0,12*,0,-5
O=c1c(NC2CC2)c(N2CCN(c3ccc4cccc(-c5ccccc5F)c4n3)CC2)c1=O,3,60*,0,5.3*,1,31*
COc1ccc2cc(CCNC(=O)/C=C\c3ccc4c(c3)OCO4)c(=O)[nH]c2c1,7,8,0,12*,0,2
COc1ccc2c(c1)NC1(CCCN(CCN3C(=O)c4ccccc4C3=O)C1)c1cccn1-2 (stereo unspecified),-3,1,0,5.4*,1,-2
O=S(=O)(CCOc1nc2cc(Cl)ccc2cc1CNC1CCOC1)c1ccccc1 (stereo unspecified),14,1,0,6.8*,0,12
CN(C(=O)c1ccc(S(=O)(=O)N2CCCC2)cc1)c1ccccc1,1,3,0,1,x,x
NC(=O)CSc1nc2ncnc(N)c2[nH]1,18,-4,0,1,x,x
